Bioassay records as filed in PubChem BioAssay.
This is a sample that favours compounds with a hit; in the whole collection about 3.6% have one here.
LDHA block – LDHA (human) enzyme inhibition; purified LDHA, NADH/diaphorase-resazurin fluorescence; hits give low values; activity change, % (values are at about 110 or 230 µM); hit rate 0.15% among 480,000; in the data active = activity change below about -30%;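 also: plate controls were DMSO wells for no effect and wells without enzyme for full effect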
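LDH5 2 nM; NADH 0.06 mM, pyruvate 0.2 mM; 200 mM Tris pH 7.4, EDTA, Tween-20; 5 min RT. Detection: diaphorase 0.133 mg/mL + resazurin 37 µM, fluorescence ex540/em590 at 0 and 20 min; normalized to enzyme-free and DMSO wells.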
D1 antagonist – blocks dopamine activation of the human D1 receptor; P21728; HEK293 TREx D1 cells, calcium flux, dopamine EC80; hits give low values; activity change, negative = inhibition, % at 10 µM; hit rate 3.2% among 360,000; AID 504652; in the data active = activity change below about -30%; also: % is scaled to controls: 0 for no effect and ±100 for the full control effect
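Kinetic fluorescence of a calcium dye serves as the read-out. D1-expressing Hek293 Trex cells, induced overnight at 30 C, are exposed to compound for 180 s before an EC80 dopamine addition, then read 180 s further.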
D1 potentiator – enhances dopamine response at the human D1 receptor; P21728; HEK293 TREx D1 cells, calcium flux, dopamine EC20 potentiation; potentiation, % at 10 µM; hit rate 0.036% among 360,000; AID 504651; in the data active = potentiation above about 30%; also: 0% is about no effect
D1 agonist – agonists of human D1 dopamine receptor. hit rate 1% among 360,000. P21728. activation, % at 2 µM. HEK293 T-REx D1 cells, calcium flux, agonist mode; also: 0% is about no effect
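Inducible HEK293 T-REx D1 cells, force-coupled to calcium signalling, were plated at 4000 cells/well with tetracycline and held overnight at 30 C. After no-wash calcium dye loading, compound-evoked calcium rise over 180 s flagged agonists.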
TRHR ag – activates the human TRH receptor; hit rate 0.18% among 360,000; P34981; activation, % at 2 µM; TRHR cells, calcium flux fluo-8, FDSS agonist mode; AID 493084; also: 0% is about no effect
Target sequence (P34981 whole entry, looked up): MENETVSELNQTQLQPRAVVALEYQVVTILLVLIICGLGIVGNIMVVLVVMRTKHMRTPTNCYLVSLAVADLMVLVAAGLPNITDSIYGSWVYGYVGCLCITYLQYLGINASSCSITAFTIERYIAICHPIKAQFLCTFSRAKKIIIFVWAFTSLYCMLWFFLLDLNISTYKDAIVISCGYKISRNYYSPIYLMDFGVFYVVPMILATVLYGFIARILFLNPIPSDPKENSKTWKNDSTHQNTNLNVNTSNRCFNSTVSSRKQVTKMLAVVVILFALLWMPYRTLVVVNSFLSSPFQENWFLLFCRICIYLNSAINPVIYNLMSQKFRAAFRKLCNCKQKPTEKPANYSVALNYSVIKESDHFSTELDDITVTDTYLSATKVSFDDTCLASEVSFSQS
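Read-out: compound-evoked intracellular calcium rise in TRHR cells, fluo-8 dye, kinetic FDSS fluorescence at 1 s/cycle following a 10-cycle baseline. Cells cultured overnight before dye loading (30 min–1.5 h, RT).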
TRHR enhancer – TRH receptor (human) allosteric enhancement; enhancement, % at 2 µM; hit rate 0.66% among 360,000; AID 493056; TRHR cells, fluo-8 calcium fluorescence, EC20 TRH enhancement; P34981; in the data active = enhancement above about 30%; also: 0% is about no effect
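TRHR-expressing cells loaded with fluo-8 calcium dye were read kinetically (ex 480/em 530) during compound addition, then stimulated with an EC20 of TRH (10 nM final). Enhancement of the Gq-mediated intracellular calcium response was scored.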
* marks the source's active call; other numbers are inactive results. Rule as the data show it, unless noted: active = activation above about 30%; inactive = the rest.

Screening O=S(=O)(c1ccc2c(c1)OCCO2)N1CCC(n2cnc3cc(F)ccc32)CC1 returned LDHA block -1.4, D1 antagonist -45.9*, D1 potentiator -7.6, D1 agonist 7.4, TRHR ag 0.0 and TRHR enhancer 2.9.
For Cc1cc(NS(=O)(=O)c2ccc(Nc3nc(-c4ccc(O)cc4)cs3)cc2)no1 the results were LDHA block 6.7, D1 antagonist 5.5, D1 potentiator -2.1, D1 agonist 0.4, TRHR ag -1.5 and TRHR enhancer -8.2.
For CC(C)(C)C(=O)N1CCN(c2ccc(NC(=O)c3ccc([N+](=O)[O-])o3)cc2)CC1 the results were LDHA block 2.0, D1 antagonist -7.5, D1 potentiator -8.2, D1 agonist 47.9*, TRHR ag -0.7 and TRHR enhancer 5.2.
COc1ccc(C(C)NCCC(c2ccc(OC(C)C)cc2)c2ccccc2OC)cc1 (stereo not given) was read as LDHA block 0.0, D1 antagonist 18.6, D1 potentiator 9.4, D1 agonist 38.4*, TRHR ag 3.3 and TRHR enhancer 5.8.
For COc1ccccc1CN(C)CC(=O)Nc1cccc2ccccc12 the results were LDHA block -0.7, D1 antagonist 7.2, D1 potentiator 8.7, D1 agonist -3.0, TRHR ag -0.8 and TRHR enhancer 4.7.
CCC1CCCCN1C(=O)COC(=O)c1cc2ccccc2cc1O (stereo not given) was read as LDHA block 1.9, D1 antagonist -32.2*, D1 potentiator -8.8, D1 agonist 14.9, TRHR ag -0.4 and TRHR enhancer -1.3.
Screening O=C(NNC(=S)NC(=O)c1cccnc1)c1ccc(Cl)cc1 returned LDHA block -0.6, D1 antagonist 7.8, D1 potentiator 1.4, D1 agonist 0.5, TRHR ag -0.9 and TRHR enhancer -0.2.
CC(C)CCNC(=S)Nc1ccc(Br)cc1 was read as LDHA block -5.7, D1 antagonist -33.2*, D1 potentiator -12.8, D1 agonist 13.2, TRHR ag 0.8 and TRHR enhancer -2.1.
`CCN(CC)C(=O)CN1CCN(C(=O)c2cc(-c3ccc(OC)cc3)nc3ccccc23)CC1` gave LDHA block 4.3.
Screening Cc1ccc(NC2=C/C(=N/S(=O)(=O)c3cccs3)c3ccccc3C2=O)cc1C returned LDHA block 16.4, D1 antagonist -45.3*, D1 potentiator 0.5, D1 agonist -1.6, TRHR ag 1.8 and TRHR enhancer 20.0.
Screening COc1ccc(CCNC(=O)CCc2c(C)nc3c(c(C)nn3-c3ccc(C)c(C)c3)c2C)cc1OC returned LDHA block 2.9, D1 antagonist 33.0, D1 potentiator -1.4, D1 agonist 2.9, TRHR ag 0.2 and TRHR enhancer 0.9.
For Cc1ccc(/C=C(\C#N)C(=O)Nc2cccc(Br)c2)o1 the results were LDHA block -11.0, D1 antagonist 4.1, D1 potentiator -1.4, D1 agonist 3.8, TRHR ag 1.5 and TRHR enhancer -1.5.
For COc1ccc(NS(=O)(=O)c2c(C(=O)N3CCCCCC3)c(C)n(C)c2C)cc1OC the results were LDHA block -0.2, D1 antagonist 11.4, D1 potentiator -4.5, D1 agonist 2.2, TRHR ag 0.1 and TRHR enhancer 0.4.
COc1ccc(C(=O)NCc2coc(-c3cccs3)n2)c(O)c1 was read as LDHA block 2.7.
`O=C(Nc1ccc2oc(-c3ccncc3)nc2c1)c1ccccc1Cl` gave LDHA block 5.3, D1 antagonist -71.4*, D1 potentiator 0.3, D1 agonist 2.5, TRHR ag -0.2 and TRHR enhancer -0.3.
Screening COc1ccc(CCNCC(O)Cn2c3ccccc3c3ccccc32)cc1OC (stereo not given) returned LDHA block 2.5, D1 antagonist -18.9, D1 potentiator -4.8, D1 agonist 55.3*, TRHR ag 1.8 and TRHR enhancer -7.0.
Screening CC(C)C(=O)N1N=C(c2ccc(Cl)cc2Cl)CC1c1ccc2nccnc2c1 (stereo not given) returned LDHA block -6.6.
For Cc1cc(C)c(C(N)=O)c(NCc2ccccc2C)n1 the results were LDHA block -0.5.
`COCCNC(=O)C(=O)Nc1ccc2nc3n(c(=O)c2c1)CCCCC3` gave LDHA block -1.2, D1 antagonist -52.3*, D1 potentiator -3.9, D1 agonist 0.0, TRHR ag -0.2 and TRHR enhancer -4.0.
For CN(C(=O)CC1C(=O)NCCN1Cc1ccc(F)c(F)c1)C1CCOCC1 (stereo not given) the results were LDHA block 2.5, D1 antagonist -42.3*, D1 potentiator -2.5, D1 agonist 2.6, TRHR ag -0.3 and TRHR enhancer -1.3.
Clc1ccccc1OCc1nc(-c2ccc(Br)o2)no1 was read as LDHA block 1.4, D1 antagonist -40.9*, D1 agonist 11.4, TRHR ag 0.4 and TRHR enhancer -8.2.
Screening O=C(Nc1nnc(S(=O)(=O)N2CCCCC2)s1)c1cccc(Br)c1 returned LDHA block 2.2, D1 antagonist -5.0, D1 potentiator -3.6, D1 agonist 30.3*, TRHR ag 0.6 and TRHR enhancer -0.9.
For CCOC(=O)c1ccccc1NC(=O)c1c(F)cccc1F the results were LDHA block 2.9.
CC(=O)Nc1cccc(NC(=O)c2cccc3c(=O)c(C)c(-c4ccccc4)oc23)c1 was read as LDHA block 12.6.
Cc1cccnc1NC(=O)C1CCN(S(=O)(=O)c2c(C)noc2/C=C/c2ccco2)CC1 was read as LDHA block -10.1, D1 antagonist -2.5, D1 potentiator 1.9, D1 agonist -0.4, TRHR ag -0.2 and TRHR enhancer 0.0.
`FC(F)(F)COc1cc(-c2nnc(SCc3ccccc3)n2Cc2ccco2)cc(OCC(F)(F)F)n1` gave LDHA block 0.9, D1 antagonist -0.7, D1 potentiator -3.5, D1 agonist 32.0*, TRHR ag 3.4 and TRHR enhancer -5.2.
`COc1ccc(S(=O)(=O)Nc2cc(Cl)ccc2-n2cncn2)cc1` gave LDHA block -5.3, D1 antagonist -61.5*, D1 potentiator -1.2, D1 agonist -0.5, TRHR ag 1.1 and TRHR enhancer 5.8.
For Cc1cc(=O)[nH]c2ccc(S(=O)(=O)NCc3ccccc3)cc12 the results were LDHA block -1.2, D1 antagonist -28.4, D1 potentiator -1.4, D1 agonist 8.4, TRHR ag 1.2 and TRHR enhancer -4.4.
